Reference: PubChem BioAssay (NCI)
The panel holds about 79,000 compounds, 15% with a hit somewhere; the sample as a whole holds those more often. The source made the active and inactive calls. Cut-off read from the data, not from the text of the source: active = growth inhibition above about 70%; inactive = the rest.

What was measured:
[1] = NCI Yeast Anticancer Drug Screen. Data for the mec2-1 strain (AID 157); details: S. cerevisiae mec2-1 strain, hits give high values
In short: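 Using mec2-1 yeast: add compound, measure growth, express inhibition versus vehicle-treated cultures.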

[2] = NCI Yeast Anticancer Drug Screen. Data for the rad14 strain (AID 159);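 note: 0% = growth of vehicle-treated control cultures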; details: S. cerevisiae rad14 strain growth inhibition, hits give high values
In short: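 Inhibition of growth is reported for a repair-deficient yeast mutant following compound treatment, calculated relative to cultures that received vehicle.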

[3] = NCI Yeast Anticancer Drug Screen. Data for the sgs1 mgt1 strain (AID 161);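 note: 0% = growth of cultures given vehicle only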; details: S. cerevisiae sgs1 mgt1 strain, hits give high values
In short: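 Yeast cells carrying a defined DNA-repair defect were exposed to test compounds. Growth inhibition was measured relative to vehicle-treated controls.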

[4] = NCI Yeast Anticancer Drug Screen. Data for the CLN2oe strain (AID 163);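 note: 0% = growth of vehicle-only control cultures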; details: S. cerevisiae CLN2oe strain, hits give high values
In short: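 Whole-cell yeast growth assay. A strain engineered for altered cell-cycle control received compound, and inhibition relative to vehicle-treated cultures was recorded.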

[5] = NCI Yeast Anticancer Drug Screen. Data for the cln2 rad14 strain (AID 165);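 note: 0% = growth equal to vehicle treated cultures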; details: S. cerevisiae cln2 rad14 strain, hits give high values
In short: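 Yeast strain cln2 rad14, bearing defects in cell cycle control and DNA repair, serves as the test system; values reflect growth inhibition compared with vehicle.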

[6] = NCI Yeast Anticancer Drug Screen. Data for the bub3 strain (AID 167); details: S. cerevisiae bub3 mutant strain, hits give high values
In short: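 Mutant yeast screening strain plus compound; vehicle-treated cultures serve as the 0% inhibition reference.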

[7] = NCI Yeast Anticancer Drug Screen. Data for the wt2 strain (AID 169); details: S. cerevisiae wt2 strain growth inhibition, hits give high values
In short: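 Treated yeast vs. vehicle-treated yeast: growth inhibition determined.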

[8] = NCI Yeast Anticancer Drug Screen. Data for the mlh1 strain (AID 171);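 note: 0% = growth of vehicle-treated control cultures of the same strain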; details: S. cerevisiae mlh1 strain growth inhibition, hits give high values
In short: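 A yeast strain with a defined genetic lesion serves as the test organism. Cultures receive compound or vehicle, and growth is measured.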

[9] = NCI Yeast Anticancer Drug Screen. Data for the sgs1 strain (AID 173);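 note: 0% = growth of vehicle-only control cultures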; details: S. cerevisiae sgs1 mutant, hits give high values
In short: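 A genetically defined yeast mutant is incubated with the test compound, and its growth is compared to that of the same strain given vehicle.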

[10] = NCI Yeast Anticancer Drug Screen. Data for the mlh1 rad18 strain (AID 175); details: S. cerevisiae mlh1 rad18 strain growth inhibition, hits give high values
In short: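 Steps: expose repair-defective yeast to compound; measure growth; express inhibition against vehicle-treated controls.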

[11] = NCI Yeast Anticancer Drug Screen. Data for the rad52 strain (AID 147);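 note: 0% = growth of vehicle-treated control cultures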; details: S. cerevisiae rad52 mutant growth inhibition, hits give high values
In short: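 Here a repair-compromised yeast strain receives each compound; its growth is then quantified and normalised to vehicle-only controls.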

[12] = NCI Yeast Anticancer Drug Screen. Data for the wt1 strain (AID 149);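 note: 0% = growth of vehicle-treated wt1 cultures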; details: S. cerevisiae wt1 strain (SPY 50644) growth inhibition, hits give high values
In short: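 Each compound is tested on wt1 yeast and the loss of growth versus vehicle gives the inhibition value.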

[13] = NCI Yeast Anticancer Drug Screen. Data for the rad50EPP+ strain (AID 151);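 note: 0% = growth of vehicle-treated control cultures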; details: S. cerevisiae rad50 mutant strain, hits give high values
In short: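 Read-out is yeast growth inhibition relative to vehicle; cells used were the rad50EPP+ strain.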

[14] = NCI Yeast Anticancer Drug Screen. Data for the mgt1 strain (AID 153); details: S. cerevisiae mgt1 mutant growth inhibition, hits give high values
In short: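 Measured: inhibition of mgt1 yeast growth by compound, normalized to vehicle-treated cultures.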

[15] = NCI Yeast Anticancer Drug Screen. Data for the rad50 strain (AID 155);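 note: 0% = growth of vehicle-only cultures of the same strain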; details: S. cerevisiae rad50 strain growth inhibition, hits give high values
In short: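 Vehicle-treated cultures provide the reference for the growth inhibition reported for compound-exposed, repair-deficient yeast.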

[16] = NCI Yeast Anticancer Drug Screen. Data for the rad18 strain (AID 177); details: S. cerevisiae rad18 mutant growth inhibition, hits give high values
In short: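 Measured value is growth inhibition of a yeast strain bearing a DNA repair alteration, referenced to vehicle-treated cells.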

[17] = at 5.0 µM (retest, dose inferred, filed as 0.5)
[18] = at 50.0 µM (retest, dose inferred, filed as 5.0)

Measured: growth inhibition

CC(=O)OC1CCC2(C)C(=CC(C3C=C4CC(OC(C)=O)CCC4(C)C4=C3C3CC5OC6(CCC(C)CO6)C(C)C5C3(C)CC4)C3=C2CCC2(C)C3CC3OC4(CCC(C)CO4)C(C)C32)C1 (stereo unspecified)
active: [1]; at 100.0 µM 75% | [2]; at 100.0 µM 84% | [3]; at 50.0 µM 90.7% | [6]; at 50.0 µM 74.2% | [7]; at 100.0 µM 93% | [9]; at 100.0 µM 72% | [10]; [18] 88% | [10]; at 50.0 µM 82.5%
inactive: [1]; [17] -12% | [1]; at 11.0 µM 1% | [1]; at 33.0 µM 9% | [1]; [18] 33% | [1]; at 50.0 µM 45% | [2]; at 1.2 µM 1% | [2]; at 3.7 µM 0% | [2]; at 11.0 µM 4% | [2]; at 33.0 µM 13% | [3]; [17] -10% | [3]; [18] 64% | [4]; at 1.2 µM -3% | [4]; at 3.7 µM -8% | [4]; at 11.0 µM -8% | [4]; at 33.0 µM -7% | [4]; at 100.0 µM 53% | [5]; [17] 37% | [5]; [18] 60% | [5]; at 50.0 µM -4.25% | [6]; at 1.2 µM 0% | [6]; at 3.7 µM -1% | [6]; [17] -2% | [6]; at 11.0 µM -3% | [6]; at 33.0 µM 2% | [6]; [18] 69% | [6]; at 100.0 µM 61% | [7]; at 1.2 µM -2% | [7]; at 3.7 µM -3% | [7]; at 11.0 µM -1% | [7]; at 33.0 µM 25% | [8]; at 1.2 µM -1% | [8]; at 3.7 µM 0% | [8]; at 11.0 µM 0% | [8]; at 33.0 µM 12% | [8]; at 100.0 µM 69% | [9]; at 1.2 µM -4% | [9]; at 3.7 µM -5% | [9]; at 11.0 µM 3% | [9]; at 33.0 µM 25% | [10]; [17] -28%

O=C1NC(=O)c2ccc([N+](=O)[O-])c3cccc1c23
inactive: [11]; at 1.2 µM 11% | [11]; at 3.7 µM 27% | [11]; at 11.0 µM 36% | [11]; at 33.0 µM 56% | [12]; at 1.2 µM -12% | [12]; at 3.7 µM 32% | [12]; at 11.0 µM 25% | [12]; at 33.0 µM 24% | [12]; at 100.0 µM 36% | [13]; at 1.2 µM 45% | [13]; at 3.7 µM 51% | [13]; at 11.0 µM 65% | [14]; at 1.2 µM 11% | [14]; at 3.7 µM 18% | [14]; at 11.0 µM 20% | [14]; at 33.0 µM 30% | [14]; at 100.0 µM 49% | [15]; at 1.2 µM 7% | [15]; at 3.7 µM 13% | [15]; [17] -15% | [15]; at 11.0 µM 20% | [15]; at 33.0 µM 47% | [15]; [18] 55% | [15]; at 50.0 µM 64.5% | [15]; at 100.0 µM 65% | [1]; at 1.2 µM 11% | [1]; at 3.7 µM 20% | [1]; [17] -36% | [1]; at 11.0 µM 20% | [1]; at 33.0 µM 35% | [1]; [18] 23% | [1]; at 50.0 µM 33.5% | [2]; at 1.2 µM -2% | [2]; at 3.7 µM 5% | [2]; at 11.0 µM 21% | [2]; at 33.0 µM 55% | [3]; [17] -8% | [3]; [18] 23% | [3]; at 50.0 µM 68.8% | [4]; at 1.2 µM -2% | [4]; at 3.7 µM -1% | [4]; at 11.0 µM 3% | [4]; at 33.0 µM 17% | [4]; at 100.0 µM 68% | [5]; [17] 24% | [5]; [18] 68% | [6]; at 1.2 µM 28% | [6]; at 3.7 µM 43% | [6]; [17] 2% | [6]; at 11.0 µM 39% | [6]; at 33.0 µM 55% | [6]; at 50.0 µM 51.9% | [6]; at 100.0 µM 67% | [7]; at 1.2 µM 21% | [7]; at 3.7 µM 12% | [7]; at 11.0 µM 29% | [7]; at 33.0 µM 43% | [7]; at 100.0 µM 62% | [8]; at 1.2 µM 32% | [8]; at 3.7 µM 28% | [8]; at 11.0 µM 41% | [8]; at 33.0 µM 65% | [9]; at 1.2 µM 41% | [9]; at 3.7 µM 51% | [9]; at 11.0 µM 66% | [10]; [17] 51% | [10]; at 50.0 µM 37.5% | [16]; at 1.2 µM 48%
active: [11]; at 100.0 µM 73% | [13]; at 33.0 µM 78% | [13]; at 100.0 µM 81% | [1]; at 100.0 µM 72% | [2]; at 100.0 µM 79% | [5]; at 50.0 µM 72.2% | [6]; [18] 79% | [8]; at 100.0 µM 75% | [9]; at 33.0 µM 78% | [9]; at 100.0 µM 74% | [10]; [18] 87% | [16]; at 3.7 µM 72% | [16]; at 11.0 µM 86% | [16]; at 33.0 µM 93% | [16]; at 100.0 µM 92%
